Screening results deposited in PubChem BioAssay by National Center for Advancing Translational Sciences (NCATS).
BAZ2B inh: qHTS Assay for Inhibitors of BAZ2B. actives 4.4% (n = 360,000). AlphaScreen BAZ2B-H3K14Ac peptide displacement. Potency, µM (top dose mostly 114 µM), without a hit: at the highest dose activity change, negative = inhibition, actives largely listed as inhibitors. Bromodomain adjacent to zinc finger domain protein 2B (Homo sapiens), Q9UIF8; note: potency is the fitted concentration of half-maximal effect; % is set by controls: 0 for no effect and ±100 for the full control effect; nearly all actives have a fitted effect of over 60% in size
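Multi-concentration screen (max 110 uM) measuring displacement of acetylated histone H3 peptide from BAZ2B by AlphaScreen, using 50 nM protein, 50 nM peptide and 10 ug/mL streptavidin donor plus Ni-chelate acceptor beads.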
PI5P4Ka inh: qHTS for Inhibitors of phosphatidylinositol 5-phosphate 4-kinase (PI5P4K); Phosphatidylinositol 5-phosphate 4-kinase type-2 alpha (Homo sapiens), P48426; PI5P4Kalpha enzyme, ADP-Glo luminescence, 60 min; hits give low values; max response, %; actives 1.2% (n = 330,000); active = max response of -50% or lower; inconclusive = between -30% and -50%; inactive = -30% or higher; note: value at the top dose of about 77 µM; % is set by controls: 0 for no effect and ±100 for the full control effect
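PI5P4Kalpha ADP-Glo assay; 5 microM ATP final; 60 min RT reaction; HEPES pH 7.4/EGTA/CHAPS, 5% DMSO; controls lacking substrate or enzyme; luminescent end-point.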
L3MBTL1 inh: qHTS Assay for the Inhibitors of L3MBTL1; AlphaScreen L3MBTL1–H3K9me1 peptide binding; Potency, µM (series often up to 57.1 µM), without a hit: at the top dose activity, negative = inhibition, most hits filed as inhibitors; AID 485360, 2010; Lethal(3)malignant brain tumor-like protein 1 (Homo sapiens), Q9Y468; actives 0.66% (n = 230,000); note: potency is the fitted concentration of half-maximal effect; % is set by controls: 0 for no effect and ±100 for the full control effect; nearly all actives have a fitted effect of over 60% in size
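L3MBTL1 (50 nM) pre-complexed 30 min with biotinylated H3(1-15)K9me1 peptide (75 nM), then compounds added for 30 min at room temperature; AlphaScreen streptavidin donor/nickel chelate acceptor beads (10 ug/mL final) read after 30 min dark incubation.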
HP1b binding inh: HTS for Inhibitors of HP1-beta Chromodomain Interactions with Methylated Histone Tails; Chromobox protein homolog 1 (Homo sapiens), P83916; AlphaScreen HP1-beta / biotin-H3K9me3 peptide binding; Potency, µM (doses to about 114 µM), inactives show top-dose activity change, negative = inhibition, actives largely listed as inhibitors; actives 0.56% (n = 390,000); AID 540317, 2011; note: potency is the fitted concentration of half-maximal effect; nearly all actives have a fitted effect of over 70% in size
Target sequence (P83916 whole entry, looked up): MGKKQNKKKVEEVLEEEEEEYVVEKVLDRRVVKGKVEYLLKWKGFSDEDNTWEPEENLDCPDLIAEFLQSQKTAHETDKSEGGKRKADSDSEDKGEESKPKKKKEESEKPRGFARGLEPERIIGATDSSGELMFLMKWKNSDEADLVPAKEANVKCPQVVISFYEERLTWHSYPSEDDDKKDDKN
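HP1-beta protein (50 nM final) preincubated 30 min at room temperature with biotinylated H3(1-18)K9me3 peptide (50 nM) in PBS pH 7.4, 0.01% Tween-20, then compound added for 30 min. AlphaScreen streptavidin donor/nickel chelate acceptor beads (10 ug/mL final), 30 min dark, luminescence read.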
G9a block: qHTS Assay for Inhibitors of Histone Lysine Methyltransferase G9a; G9a H3K9 monomethylation, AlphaScreen, 2 h; Potency, µM (series often up to 102 µM), for the others: at the highest dose activity, negative = inhibition, hits mostly inhibitors; Histone-lysine N-methyltransferase EHMT2 (Homo sapiens), Q96KQ7; actives 8.8% (n = 350,000); note: potency is the fitted concentration of half-maximal effect; % is set by controls: 0 for no effect and ±100 for the full control effect; nearly all actives have a fitted effect of over 75% in size
Target sequence (Q96KQ7 913-1193 limits assumed): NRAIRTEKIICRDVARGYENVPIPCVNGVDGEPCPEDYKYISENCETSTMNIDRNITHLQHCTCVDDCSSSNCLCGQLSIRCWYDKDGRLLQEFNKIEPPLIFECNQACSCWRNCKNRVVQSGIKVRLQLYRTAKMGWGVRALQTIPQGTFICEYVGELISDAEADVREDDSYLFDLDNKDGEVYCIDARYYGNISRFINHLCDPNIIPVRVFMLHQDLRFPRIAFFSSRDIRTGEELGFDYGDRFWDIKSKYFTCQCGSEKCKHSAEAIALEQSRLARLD
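Using a bead-based AlphaScreen, monomethylated H3K9 product from 2 h room-temperature reactions (G9a 20 nM, peptide 500 nM, SAM 20 uM) was detected with 0.5 ug/mL rabbit anti-H3K9me1 antibody.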
JMJD2A Tudor: qHTS Assay for Inhibitors of JMJD2A-Tudor Domain | Lysine-specific demethylase 4A (Homo sapiens), O75164 | AlphaScreen JMJD2A-Tudor / H3K4me3 peptide binding | Potency, µM (top dose mostly 114 µM), without a hit: at the highest dose activity change, negative = inhibition, usual class: inhibitors | actives 4.4% (n = 390,000) | AID 504339, 2011; note: potency is the fitted concentration of half-maximal effect; % is set by controls: 0 for no effect and ±100 for the full control effect; nearly all actives have a fitted effect of over 50% in size
The depositor's hits bear a star; u = inconclusive; x = not tested or not shown; ! = not active in a repeat; [ ] = dose if it differs, or a comment. Only some compounds are listed: those with a hit (about 11% of all), similar ones and a draw of the others. Unless noted, calls come from the whole dose curve; as a rule, active = well fitted inhibition curve with a large enough effect; inconclusive = small, poorly fitted or top-dose-only effect; inactive = no such curve, though single readings can be large or run the other way.

SMILES	BAZ2B inh	PI5P4Ka inh	L3MBTL1 inh	HP1b binding inh	G9a block	JMJD2A Tudor
O=C(CC1C(=O)N(c2ccccc2)C(=O)N1CCC1=CCCCC1)Nc1ccc(F)cc1 (stereo not given)	-16.4%	x	x	21.5%	13.7%[59 µM]	-18.2%
COc1ccc(-n2cc(CNCC3CCOCC3)c(-c3cccc(F)c3)n2)cc1	-8.7%	-2.4	-12.6%	60.7%	-2.7%	-4.8%
Cc1cc(C)n(/N=C/c2cc([N+](=O)[O-])ccc2O)c(=O)c1	50.1µM*	-21.1	1.9%	17.2%	u	u
COc1cc(C(=O)OCC(=O)NCc2ccco2)cc(OC)c1OC	u	-19.4	-3.9%	-5.1%	-25.7%	u
NC(=Nc1ccc(Cl)cc1)c1ccccc1	-10.7%	0.5	0.4%	23.3%	3.9%	-8.3%
O=C(O)c1ccnc(SCC(=O)c2ccccc2)c1	-13.7%	-9.9	7.8%	56.5%	22.4µM*	8.2%
COc1ccc(C(=O)NC(=S)N2CCC(C)CC2)cc1Br	u	-3.2	x	50.6%	7.6%	u
O=C(C1=C[C@H](c2csc3ccccc23)C[C@H](OCCCCO)O1)N1CCN(Cc2ccccc2)CC1	50.1µM*	-0.2	-25.0%	5.3%	u	u
CCN(CC)CCCCN1c2ccccc2Sc2ccccc21	u	5.4	x	-19.6%	u	u
COc1ccc(OCC(=O)NCCCNC(=O)COc2ccc(OC)cc2)cc1	-2.9%	0.1	3.4%	48.6%	u	-0.7%
Cc1sc2nc(CN3CCOCC3)nc(Oc3ccc(NC(=O)c4ccco4)cc3)c2c1C	-33.8%	-0.6	-10.0%	-26.4%	50.1µM*!	-27.5%[57.1 µM]
CCC(=O)c1ccc(OCC(=O)Nc2nc(C)cs2)cc1	x	7.2	-7.6%	24.7%	x	-14.4%
CC(C)(C)c1ccc(NS(=O)(=O)c2ccc(N)cc2)cc1	-12.0%	0.9	-7.7%	19.9%	u	-23.5%
CC(Nc1ccc2c(c1)OCCO2)C(=O)N1CCc2ccccc21 (stereo not given)	44.7µM*	-3.9	-27.8%	4.1%	u	u
CCOC(=O)C1CCN(S(=O)(=O)c2cc(-c3onc(C)c3C)ccc2OC)CC1	-4.7%	x	x	39.3%	-5.2%[59 µM]	3.9%
O=C(Nc1ccc(OCc2cc(=O)n3c4c(sc3n2)CCCC4)cc1)c1ccc(F)cc1	5.1%	x	x	52.9%	-3.9%[59 µM]	10.3%
CN(C)c1nc(-c2cn(CCC#N)c3ccccc23)cs1	u	0.1	x	-15.3%	28.2µM*	50.1µM*
S=c1[nH]nc(COc2ccc(Cl)cc2)o1	-5.3%	x	13.8%	6.7%	3.98µM*	79.4µM*
Brc1c(CSc2nncn2-c2ccccc2)nc2ncccn12	-36.1%	-2.7	-8.4%	15.3%	56.2µM*	-1.9%
CCCC1NC(C(=O)O)Cc2c1[nH]c1ccccc21 (stereo not given)	-4.4%	-8.1	4.2%	-4.1%	x	15.8µM*
CCN(Cc1ccccc1)C(=O)Cn1c(=O)cc(C)c2c(C)nn(-c3cccc(F)c3)c21	-0.3%	x	x	23.4%	19.3%[59 µM]	-5.0%
COc1ccc2ccccc2c1C(=O)/C=C\c1ccoc1	28.2µM*	-53.0*	-22.5%	u	44.7µM*	u
Cc1cc(C)cc(NC(=O)C(OC(=O)C2=COCCO2)c2ccccc2)c1 (stereo not given)	-36.1%	-8.5	-14.8%	14.1%	25.1µM*	-14.1%
